PubChem BioAssay AID435026 (Broad Institute, 2010)
Out of some 1,000 compounds screened, about 410 (41%) were called active.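 The calls were made as follows: active = fitted half-maximal inhibitory concentration no more than tenfold above the top dose tested; inconclusive = flat fit with 30 to 70% activity, or poor fit; inactive = half-maximal concentration beyond tenfold above the top dose.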 The set was probably picked from earlier hits. Not all results are given here.

Experiment: YIC intramolecular FRET probe signal interference, dose response, counter-screen for RanGTP-importin-beta inhibitor project, biochemical, fluorescence FRET (AID 435026)
Conditions: Purified YIC probe, intramolecular FRET ratio YFP/CFP

Structure (SMILES)	IC50
CC(=O)N1CCc2c(sc(NC(=O)CCS(=O)(=O)c3ccc(C)cc3)c2C(N)=O)C1	38 µM (active)
Cc1ccc(NC(=S)NCCN2CCOCC2)cc1	> 50 µM (inactive)
CCC(=O)Nc1c(S(=O)(=O)c2ccccc2)c2nc3ccccc3nc2n1Cc1ccccc1	17.3 µM (active)
CCCNS(=O)(=O)c1ccc2c(c1)CCCN2C(C)=O	> 50 µM (inactive)
CC1CN(c2cc(=O)n(-c3cccc(Br)c3)c(=O)[nH]2)CC(C)O1 (stereo not given)	> 50 µM (inactive)
N#C/C(=C/c1ccc(N2CCOCC2)o1)C(=O)N1CCOCC1	5.08 µM (active)
CCN1C(=O)/C(=C2/Sc3ccccc3N2CCCS(=O)(=O)O)SC1=S	15 µM (active)
O=C(NNc1c2ccccc2nc2ccccc12)c1cc2ccccc2cc1O	> 50 µM (inactive)
O=c1cc(CN2CCN(S(=O)(=O)/C=C/c3ccccc3)CC2)c2ccc(O)cc2o1	44.1 µM (active)
N#C/C(=C\c1ccc(N2CCOCC2)o1)C(=O)N1CCOCC1	5.73 µM (active)
CN(C)CCCn1c(N)c(C#N)c2nc(C#N)c(C#N)nc21	25 µM (active)
CCN(CCO)C(=S)Nc1cc(C(=O)OC)ccc1C(=O)OC	> 50 µM (inactive)
COc1ccc(-n2cnc3cc(NCc4ccco4)ccc32)cc1	> 50 µM (inactive)
CCN1CCc2nc(NC(=O)c3cc(F)c(F)cc3Cl)sc2C1	> 50 µM (inactive)
Cc1nc2ccccc2c2oc(C(=O)NCCCN3CCC(C)CC3)cc12	> 50 µM (inactive)
CCCOc1ccc(Cn2ccnc2)cc1[N+](=O)[O-]	> 50 µM (inactive)
CCOC(=O)c1c(C)oc2cc(Br)c(OCC(N)=O)cc12	> 50 µM (inactive)
CC1(C)CC(=O)NC=C(c2ccccc2)C1	> 50 µM (inactive)
Cc1ccc(N2CCN(c3ccc(C)cc3)C2c2ccccn2)cc1	> 50 µM (inactive)
CC1CC(=O)N(CC(=O)Nc2cccc(Cl)c2)c2ccccc2S1(=O)=O (stereo not given)	> 50 µM (inactive)
